Results as given in PubChem BioAssay (Tox21).
Records with an inconclusive call do not appear. Values without a mark were called inactive. Active and inactive are the calls of the source. Calls follow the shape of the dose curve; as a rule, active = well fitted activation curve with a large enough effect in the signal ratio in the repeat runs (not every such curve was filed as active); inconclusive = weak or mixed curves; inactive = flat fitted curve, though single readings scatter; the % refers to the signal ratio.

Experiment: qHTS assay to identify small molecule agonists of the TGF-beta/Smad signaling pathway (AID 1346859)
Conditions: SBE-bla HEK293T, TGF-beta/Smad beta-lactamase reporter, 5 h; series mostly up to 76.8 µM; activation: at the top concentration
In short: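 SBE-bla HEK293T cells plated overnight, then compound exposure for 5 h at 37 C. Beta-lactamase reporter read with LiveBLAzer B/G FRET substrate after 2 h at room temperature, fluorescence at 405 nm excitation, 460/530 nm emission.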
% is scaled to controls: 0 for no effect and ±100 for the full control effect.

Question: With `CC1COc2c(N3CCN(C)CC3)c(F)cc3c(=O)c(C(=O)O)cn1c23` (stereo not drawn) as the compound, how does the “activation” value read?
Answer: 1.33% [at 35.3 µM]

Question: With `CCc1ccc(C(c2ccc(CC)cc2)C(Cl)Cl)cc1` as the compound, how does the outcome read?
Answer: inactive

Question: With `NC(N)=Nc1nc(CSCC/C(N)=N/S(N)(=O)=O)cs1` as the compound, how does the outcome read?
Answer: inactive

Question: Which “activation” value does the source give for `CCCCC/C=C/CC1CC(=O)OC1=O` (stereo not drawn) here?
Answer: -0.267%

Question: For `CCCC(=O)c1ccccc1`, which “activation” value is on record?
Answer: 2.24%

Question: Which outcome does the source give for `Cc1cc(C2(c3cc(C)c(O)cc3C)OS(=O)(=O)c3ccccc32)c(C)cc1O` here?
Answer: inactive

Question: For `O=C(OCc1ccccc1)c1ccc(O)cc1`, which outcome is on record?
Answer: inactive

Question: With `CCc1cc(C(C)(C)C)c(O)c(C(C)(C)C)c1` as the compound, how does the outcome read?
Answer: inactive

Question: Which “activation” value does the source give for `NCCCCCC(=O)O` here?
Answer: -7.41% [at 35.3 µM]

Question: Which outcome does the source give for `NNCCc1ccccc1` here?
Answer: inactive

Question: With `CC(C)(c1ccccc1)c1ccc(Nc2ccc(C(C)(C)c3ccccc3)cc2)cc1` as the compound, how does the outcome read?
Answer: inactive

Question: For `NC(N)=NC(=O)Cc1c(Cl)cccc1Cl`, which “activation” value is on record?
Answer: 2.82% [at 35.3 µM]

Question: For `CCCNC(C)C(=O)Nc1ccccc1C` (stereo not drawn), which “activation” value is on record?
Answer: 2.12% [at 35.3 µM]

Question: For `NC(Cc1ccc(Cl)cc1)C(=O)O` (stereo not drawn), which activation is on record?
Answer: 0.242% [at 0.29 µM]

Question: Which “activation” value does the source give for `Cc1ccc(-c2cc(C(F)(F)F)nn2-c2ccc(S(N)(=O)=O)cc2)cc1` here?
Answer: -10.9%

Question: With `CC(=O)CC(=O)Nc1ccc2[nH]c(=O)[nH]c2c1` as the compound, how does the “activation” value read?
Answer: -0.476%

Question: Which “activation” value does the source give for `CCN1CCCC1CNC(=O)c1cc(S(=O)(=O)CC)c(N)cc1OC` (stereo not drawn) here?
Answer: 1.89% [at 35.3 µM]

Question: For `CCC[C@H](N[C@@H](C)C(=O)N1[C@H](C(=O)O)C[C@@H]2CCCC[C@@H]21)C(=O)OCC`, which outcome is on record?
Answer: inactive
